Our source for the Percent Effect values is ChEMBL document CHEMBL3988442, “University of Dundee, Small-Polar-MMV Screening Library” (2021).

Common to all, as to set-up: scale not given: direction of the effect not stated beside the values
For experiment [1], the target named is Protein translocase subunit SecA (Escherichia coli (strain K12)) (UniProt P10408). The experiment can be described thus: Assay to Identify E. coli SecA ATPase Inhibitors. The following applies: 30 µM. It counts as functional.
Sequence of Protein translocase subunit SecA (Escherichia coli (strain K12)) (P10408 whole entry): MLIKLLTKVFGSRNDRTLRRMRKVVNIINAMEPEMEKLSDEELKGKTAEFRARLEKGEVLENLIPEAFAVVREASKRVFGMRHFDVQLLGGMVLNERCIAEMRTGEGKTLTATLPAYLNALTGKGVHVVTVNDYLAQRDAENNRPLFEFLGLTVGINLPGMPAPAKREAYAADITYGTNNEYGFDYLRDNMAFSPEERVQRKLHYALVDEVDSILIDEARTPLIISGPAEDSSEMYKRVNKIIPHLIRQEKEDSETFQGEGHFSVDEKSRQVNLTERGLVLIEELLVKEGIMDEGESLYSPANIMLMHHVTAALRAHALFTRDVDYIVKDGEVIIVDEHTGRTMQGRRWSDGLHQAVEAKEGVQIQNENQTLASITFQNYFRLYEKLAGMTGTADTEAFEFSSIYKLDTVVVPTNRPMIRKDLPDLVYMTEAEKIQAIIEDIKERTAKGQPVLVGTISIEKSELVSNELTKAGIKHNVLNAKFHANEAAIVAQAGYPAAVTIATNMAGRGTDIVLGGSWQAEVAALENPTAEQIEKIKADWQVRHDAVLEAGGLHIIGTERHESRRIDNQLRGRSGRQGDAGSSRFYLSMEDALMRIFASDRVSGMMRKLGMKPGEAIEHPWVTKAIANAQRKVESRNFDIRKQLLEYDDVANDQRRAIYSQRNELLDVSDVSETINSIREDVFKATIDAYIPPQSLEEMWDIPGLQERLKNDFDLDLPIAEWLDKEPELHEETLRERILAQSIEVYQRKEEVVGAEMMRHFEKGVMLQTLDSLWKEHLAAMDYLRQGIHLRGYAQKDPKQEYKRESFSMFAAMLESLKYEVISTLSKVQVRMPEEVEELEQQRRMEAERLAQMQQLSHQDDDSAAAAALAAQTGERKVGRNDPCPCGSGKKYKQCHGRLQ
For experiment [2], the target named is T1, Ubiquitin-activating enzyme e1, putative (Leishmania donovani (strain BPK282A1)) (UniProt E9BSI1).
T1 sequence (whole entry): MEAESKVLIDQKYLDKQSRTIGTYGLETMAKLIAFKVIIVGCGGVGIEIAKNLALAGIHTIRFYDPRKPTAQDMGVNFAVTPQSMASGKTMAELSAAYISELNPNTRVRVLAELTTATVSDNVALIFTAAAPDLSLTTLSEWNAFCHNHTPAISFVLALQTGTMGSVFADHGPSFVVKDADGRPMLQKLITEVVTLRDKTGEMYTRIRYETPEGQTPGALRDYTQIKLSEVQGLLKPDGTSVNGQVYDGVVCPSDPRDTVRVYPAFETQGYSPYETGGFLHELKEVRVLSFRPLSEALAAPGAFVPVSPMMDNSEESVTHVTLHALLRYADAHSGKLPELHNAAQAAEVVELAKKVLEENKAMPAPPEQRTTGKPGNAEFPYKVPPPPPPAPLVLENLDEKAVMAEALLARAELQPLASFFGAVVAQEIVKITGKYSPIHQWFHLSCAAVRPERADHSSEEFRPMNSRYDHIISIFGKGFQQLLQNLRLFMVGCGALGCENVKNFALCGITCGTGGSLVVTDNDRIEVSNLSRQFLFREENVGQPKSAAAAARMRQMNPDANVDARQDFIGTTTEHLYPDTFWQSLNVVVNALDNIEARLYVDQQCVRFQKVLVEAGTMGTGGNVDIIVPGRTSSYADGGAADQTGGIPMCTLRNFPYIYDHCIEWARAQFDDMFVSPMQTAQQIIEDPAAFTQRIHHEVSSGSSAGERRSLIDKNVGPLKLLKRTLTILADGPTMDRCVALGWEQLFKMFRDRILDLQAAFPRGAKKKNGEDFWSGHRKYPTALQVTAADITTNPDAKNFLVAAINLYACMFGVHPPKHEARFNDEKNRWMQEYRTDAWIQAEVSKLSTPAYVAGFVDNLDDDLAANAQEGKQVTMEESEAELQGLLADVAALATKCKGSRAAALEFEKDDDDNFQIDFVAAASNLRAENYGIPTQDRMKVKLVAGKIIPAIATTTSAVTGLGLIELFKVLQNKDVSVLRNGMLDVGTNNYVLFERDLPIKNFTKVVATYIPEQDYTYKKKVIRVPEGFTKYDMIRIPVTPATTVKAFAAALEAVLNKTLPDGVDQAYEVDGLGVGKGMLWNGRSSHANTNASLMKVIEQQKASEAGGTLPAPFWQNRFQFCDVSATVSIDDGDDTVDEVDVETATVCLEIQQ
The experiment in a line: Leishmania donovani Ubiquitin Activating Enzyme (LdE1). It counts as functional. As to conditions: 30 µM.

Experiment [3] deals with AMP-activated protein kinase, AMPK (Homo sapiens) (UniProt P54646+O43741+P54619+Q9UGJ0+Q9Y478+Q13131+Q9UGI9). The experiment in a line: AMP-dependent Kinase enzyme assay. An in vitro enzyme assay that detects ADP turnover that is directly proportional to AMPK activity. This uses naive AMPK that is activated during the assay with MK-8722. As to conditions: 30 µM. It counts as functional.

Experiment [4] addresses Sialic acid-binding Ig-like lectin 9 (Homo sapiens) (UniProt Q9Y336). The experiment in a line: Hs-Siglec9 ALPHAscreen SOP 20170721. The following applies: 10 µM.
For another experiment, the system named is Trypanosoma cruzi. The experiment in a line: Trypanosoma cruzi phosphomannomutase and mannose-1-phosphate guanylyltransferase assay. It counts as functional. As to conditions: 10 µM.
Experiment [5] concerns the target T2, Arginase-2, mitochondrial (Homo sapiens) (UniProt P78540).
T2 sequence (whole entry): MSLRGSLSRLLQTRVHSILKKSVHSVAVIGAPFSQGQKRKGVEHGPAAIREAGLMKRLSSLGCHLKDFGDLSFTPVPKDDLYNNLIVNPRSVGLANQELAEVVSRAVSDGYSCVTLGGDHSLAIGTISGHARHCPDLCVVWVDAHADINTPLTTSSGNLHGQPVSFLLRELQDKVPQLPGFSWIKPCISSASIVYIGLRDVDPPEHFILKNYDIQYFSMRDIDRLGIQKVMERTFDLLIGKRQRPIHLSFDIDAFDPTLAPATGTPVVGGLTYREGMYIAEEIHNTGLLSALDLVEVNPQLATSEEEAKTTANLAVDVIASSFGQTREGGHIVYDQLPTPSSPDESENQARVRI
The experiment can be described thus: in vitro enzyme assay to detect the production of urea directly proportional to the activity of Arginase II. Also: in the data most compounds retested in dose-response had high values. The following applies: 33.3 µM. It counts as functional.

Experiment [6] addresses T3, Proteasome subunit beta (Trypanosoma cruzi) (UniProt O96673).
T3 sequence (whole entry): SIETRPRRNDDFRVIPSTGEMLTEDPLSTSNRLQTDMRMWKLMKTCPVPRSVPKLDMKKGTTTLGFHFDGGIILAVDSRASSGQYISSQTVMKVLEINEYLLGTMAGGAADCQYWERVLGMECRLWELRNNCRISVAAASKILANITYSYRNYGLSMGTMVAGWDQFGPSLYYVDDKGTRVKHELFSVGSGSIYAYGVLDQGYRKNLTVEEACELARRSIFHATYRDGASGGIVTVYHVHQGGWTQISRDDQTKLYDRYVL
The experiment can be described thus: Trypanosoma cruzi proteasome chymotrypsin-like activity (TcProtChymo) assay. Also: in the data most compounds retested in dose-response had high values. It counts as functional. As to conditions: 9.37 µM.

The species entered for another experiment is Homo sapiens. The experiment in a line: To identify inhibition of the IFN signalling (Jak-Stat) pathway via expression of an eGFP reporter gene under the control of an IFN-stimulated response element (ISRE) containing MxA promoter. The following applies: 30 µM. It counts as functional.
Experiment [7] deals with T4, Tyrosyl-tRNA synthetase, putative (Trypanosoma cruzi (strain CL Brener)) (UniProt Q4DSP6).
T4 sequence (whole entry): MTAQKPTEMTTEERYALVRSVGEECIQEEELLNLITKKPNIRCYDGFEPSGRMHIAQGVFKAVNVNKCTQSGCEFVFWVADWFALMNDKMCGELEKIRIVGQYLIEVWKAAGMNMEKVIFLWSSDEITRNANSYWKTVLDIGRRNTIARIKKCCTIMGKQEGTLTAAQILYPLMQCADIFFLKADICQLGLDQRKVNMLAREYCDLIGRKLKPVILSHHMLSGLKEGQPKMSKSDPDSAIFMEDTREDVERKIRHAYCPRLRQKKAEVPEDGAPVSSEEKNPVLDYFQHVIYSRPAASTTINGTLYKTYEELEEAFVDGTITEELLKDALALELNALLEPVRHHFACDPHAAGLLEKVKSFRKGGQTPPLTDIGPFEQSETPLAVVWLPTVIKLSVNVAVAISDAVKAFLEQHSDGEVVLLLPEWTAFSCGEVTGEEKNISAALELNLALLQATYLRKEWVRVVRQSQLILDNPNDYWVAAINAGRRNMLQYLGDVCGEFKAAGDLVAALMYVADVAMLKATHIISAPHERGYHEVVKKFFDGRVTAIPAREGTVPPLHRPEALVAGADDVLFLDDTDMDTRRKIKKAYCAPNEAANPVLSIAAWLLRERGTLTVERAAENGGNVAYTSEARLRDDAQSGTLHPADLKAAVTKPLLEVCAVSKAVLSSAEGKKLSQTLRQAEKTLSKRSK
The experiment can be described thus: Trypanosoma cruzi tyrosyl tRNA synthetase (TcYRS) _High Tyrosine SOP. Also: in the data most compounds retested in dose-response had high values. It counts as functional. The following applies: 30 µM.

In experiment [8] the target is T4, Tyrosyl-tRNA synthetase, putative (Trypanosoma cruzi (strain CL Brener)). The experiment can be described thus: Trypanosoma cruzi tyrosyl tRNA synthetase (TcYRS) SOP. It counts as functional. The following applies: 30 µM.
Experiment [9] deals with Chromo domain-containing protein 1 (Saccharomyces cerevisiae (strain ATCC 204508 / S288c) (Baker's yeast)) (UniProt P32657). The experiment can be described thus: ScCHD-1 Enzyme Inhibition Assay. Also: in the data most compounds retested in dose-response had high values. It counts as functional. The following applies: 30 µM.
Sequence of Chromo domain-containing protein 1 (Saccharomyces cerevisiae (strain ATCC 204508 / S288c) (Baker's yeast)) (P32657 whole entry, the tested form may be a part): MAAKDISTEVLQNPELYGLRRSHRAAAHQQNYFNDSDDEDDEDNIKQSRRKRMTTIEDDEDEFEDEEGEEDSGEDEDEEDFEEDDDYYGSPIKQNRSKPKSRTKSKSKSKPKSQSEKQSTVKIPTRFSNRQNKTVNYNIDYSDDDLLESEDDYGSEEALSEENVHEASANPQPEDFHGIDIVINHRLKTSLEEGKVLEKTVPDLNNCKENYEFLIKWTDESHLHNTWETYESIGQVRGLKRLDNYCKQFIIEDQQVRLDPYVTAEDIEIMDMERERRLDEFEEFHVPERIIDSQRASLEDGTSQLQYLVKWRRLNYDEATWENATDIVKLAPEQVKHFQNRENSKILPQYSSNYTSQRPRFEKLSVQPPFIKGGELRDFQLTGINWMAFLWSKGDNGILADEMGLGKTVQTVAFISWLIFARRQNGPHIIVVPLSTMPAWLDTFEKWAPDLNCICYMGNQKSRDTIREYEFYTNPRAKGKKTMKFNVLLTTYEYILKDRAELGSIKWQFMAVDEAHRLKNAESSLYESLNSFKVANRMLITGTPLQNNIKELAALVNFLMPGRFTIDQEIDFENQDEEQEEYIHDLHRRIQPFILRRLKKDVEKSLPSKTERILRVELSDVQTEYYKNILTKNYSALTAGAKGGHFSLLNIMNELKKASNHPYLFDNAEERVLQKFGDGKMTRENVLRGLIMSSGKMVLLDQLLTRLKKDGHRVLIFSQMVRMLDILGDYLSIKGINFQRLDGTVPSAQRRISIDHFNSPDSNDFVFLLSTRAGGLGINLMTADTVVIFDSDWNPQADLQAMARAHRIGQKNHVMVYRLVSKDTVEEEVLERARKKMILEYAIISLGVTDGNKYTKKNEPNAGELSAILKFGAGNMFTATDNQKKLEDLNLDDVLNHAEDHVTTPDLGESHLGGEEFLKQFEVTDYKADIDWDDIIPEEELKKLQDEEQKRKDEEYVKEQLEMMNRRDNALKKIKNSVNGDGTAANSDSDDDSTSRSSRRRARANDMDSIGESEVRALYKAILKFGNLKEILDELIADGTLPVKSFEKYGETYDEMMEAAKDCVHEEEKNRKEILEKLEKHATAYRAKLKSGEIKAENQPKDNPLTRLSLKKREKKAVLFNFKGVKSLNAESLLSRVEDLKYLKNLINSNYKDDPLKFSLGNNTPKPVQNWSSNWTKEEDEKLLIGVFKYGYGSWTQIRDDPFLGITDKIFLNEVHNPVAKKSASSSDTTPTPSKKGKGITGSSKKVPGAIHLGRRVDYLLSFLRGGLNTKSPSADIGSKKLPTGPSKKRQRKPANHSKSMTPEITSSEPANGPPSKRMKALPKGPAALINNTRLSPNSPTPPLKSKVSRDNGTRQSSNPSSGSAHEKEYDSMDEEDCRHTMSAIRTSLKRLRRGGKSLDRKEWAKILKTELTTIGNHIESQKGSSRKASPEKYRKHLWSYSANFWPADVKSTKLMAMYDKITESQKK

For some of these results: Measured potencies and affinities stand elsewhere.

Sequence of Sialic acid-binding Ig-like lectin 9 (Homo sapiens) (Q9Y336 whole entry): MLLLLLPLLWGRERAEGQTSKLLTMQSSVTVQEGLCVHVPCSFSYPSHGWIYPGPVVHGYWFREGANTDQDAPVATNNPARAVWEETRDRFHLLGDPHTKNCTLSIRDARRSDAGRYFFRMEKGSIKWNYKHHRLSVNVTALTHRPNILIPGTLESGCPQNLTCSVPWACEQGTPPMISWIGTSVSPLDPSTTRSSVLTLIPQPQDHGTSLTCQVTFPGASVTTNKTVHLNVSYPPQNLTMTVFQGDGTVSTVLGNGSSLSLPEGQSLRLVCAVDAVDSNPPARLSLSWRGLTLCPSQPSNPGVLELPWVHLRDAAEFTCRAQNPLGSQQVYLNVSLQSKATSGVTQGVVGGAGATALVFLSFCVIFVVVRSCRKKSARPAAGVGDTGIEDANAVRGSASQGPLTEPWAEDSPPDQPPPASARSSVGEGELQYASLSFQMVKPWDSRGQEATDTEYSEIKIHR

As to `Cc1c(I)cccc1C(=O)NCC1(CO)CC1`, the Percent Effect was -4.35% in experiment [1]; 13.5% in experiment [2]; -3.32% in [3]; 13.5% in experiment [4]; 7.14% in the experiment on Trypanosoma cruzi; 0.952% in [5]. Further, the Percent Effect in [6] was 1.38%; in the experiment filed under Homo sapiens it was -9.36%; in [7], 0.529%; in [8], 14.6%; in experiment [9] it was -4.29%.

Turning to `CC(=O)N1CCCCC1c1cc(CO)[nH]n1` (stereo unspecified), the Percent Effect in [1] was -1.55%; in [2], 1.35%; in experiment [3], 7%; in experiment [4], 5.31%; in the experiment on Trypanosoma cruzi, 1.78%; in experiment [5], 2.09%. In addition, the Percent Effect came to 12.3% in experiment [6]; 10.5% in the experiment filed under Homo sapiens; 3.23% in experiment [7]; 6.49% in experiment [8]; 9.52% in experiment [9].

Turning to `Cc1ccccc1-n1ncc(C(=O)N2CCCC2c2cnn(C)c2)c1C` (stereo unspecified), the Percent Effect is -1.92% in experiment [1]; 10.8% in experiment [2]; -5.91% in experiment [3]; -5.79% in [4]; 7.71% in the experiment on Trypanosoma cruzi; -0.924% in experiment [5]. In addition, the Percent Effect in experiment [6] is 5.57%; in the experiment listed under Homo sapiens it was -8.29%; in experiment [7] it was 3.96%; in experiment [8] it was 18.3%; in experiment [9], -5.96%.

As to `CCc1ccc(CCC(=O)N2CCOCC2c2ncon2)cc1` (stereo unspecified), the Percent Effect in experiment [1] was 2.75%; in experiment [2] it was -8.11%; in experiment [3], 4.51%; in experiment [4], 1.5%; in the experiment with Trypanosoma cruzi it was -2.69%; in [5], 3.14%. The Percent Effect is 3.05% in [6]; 13.7% in the experiment filed under Homo sapiens; -0.99% in [7]; 1.22% in experiment [8]; 8.82% in experiment [9].

Turning to `c1cnnc(N2CCCC2CNc2ncnc3c2CCC3)c1` (stereo unspecified), the Percent Effect in experiment [1] is -5.27%; in experiment [2] it was 1.27%; in experiment [3] it was 4.89%; in experiment [4] it was -6.25%; in the experiment with Trypanosoma cruzi, -1.95%; in experiment [5], 3.66%. Besides, the Percent Effect in experiment [6] is 1.54%; in the experiment listed under Homo sapiens it was -1.2%; in experiment [7], 11.5%; in experiment [8], 15.2%; in [9] it was 1.39%.

Turning to `Cc1nc(C2(NCC(=O)NCCc3cccs3)CCCC2)no1`, the Percent Effect in experiment [1] was -2.85%; in experiment [2], 7.89%; in experiment [3], -3.1%; in [4], 0.327%; in the experiment with Trypanosoma cruzi it was -4.38%; in experiment [5], -9.47%. Moreover, the Percent Effect was 15.1% in experiment [6]; 6.74% in the experiment filed under Homo sapiens; 2.13% in experiment [7]; 15.6% in experiment [8]; -1.92% in experiment [9].

On to `CN(C)C(=O)CC1CC2(CCN(c3ncccn3)CC2)c2ccccc21` (stereo unspecified), for which the Percent Effect was -7.49% in experiment [1]; 5.41% in experiment [2]; 5.36% in [3]; -1.25% in experiment [4]; 3.32% in the experiment with Trypanosoma cruzi; 2.92% in experiment [5]. In addition, the Percent Effect is 4.14% in experiment [6]; 6.8% in the experiment filed under Homo sapiens; 5.94% in experiment [7]; 3.66% in experiment [8]; -4.19% in [9].

For `COc1cc(CNc2cnn(C)c2)cc2c1OCCO2`, the Percent Effect in [1] is -3.52%; in experiment [2] it was -13.2%; in experiment [3], -22.5%; in experiment [4] it was 3.9%; in the experiment on Trypanosoma cruzi, 1.5%; in experiment [5] it was -1.15%. Also, the Percent Effect was 4.68% in experiment [6]; -1.15% in the experiment listed under Homo sapiens; -13.2% in [7]; -14.6% in experiment [8]; -4.73% in [9].

`Cc1noc(C)c1CNC(=O)N1CCC(CO)CC1`: the Percent Effect in experiment [1] is -1.26%; in experiment [2], 13.7%; in experiment [3] it was -4.05%; in experiment [4] it was 6.04%; in the experiment with Trypanosoma cruzi it was 2.18%; in experiment [5], -1.2%. In addition, the Percent Effect in experiment [6] is 7.62%; in the experiment listed under Homo sapiens, 23.9%; in experiment [7], 7.29%; in experiment [8], 16.1%; in [9] it was -0.505%.

Consider `c1ccc(CN2CC[C@@H]3O[C@@H](COCC4CCOCC4)CC[C@@H]32)nc1`, for which the Percent Effect was -4.64% in experiment [1]; 10.7% in [2]; 1.98% in experiment [3]; -3.4% in [4]; -0.394% with Trypanosoma cruzi; 2.1% in [5]. The Percent Effect in experiment [6] is 12.4%; in the experiment filed under Homo sapiens, -2.6%; in experiment [7], 2.13%; in experiment [8], 8.97%; in experiment [9] it was -2.41%.

Turning to `COc1cc(C)sc1C(=O)N1CC(c2cccnc2)C1`, the Percent Effect in experiment [1] was -4.73%; in experiment [2], 2.7%; in experiment [3], 4.4%; in experiment [4] it was -2.39%; in the experiment on Trypanosoma cruzi, -3.86%; in experiment [5] it was -1.91%. Moreover, the Percent Effect is 9.65% in experiment [6]; -1.77% in the experiment filed under Homo sapiens; 1.59% in experiment [7]; 9.76% in experiment [8]; -1.11% in experiment [9].
